# Laboratory results from PubChem BioAssay (NCI).
# About 83,000 compounds went through this panel and 20% of them were active in at least one assay; those are over-represented in the sample as a whole.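 The endpoint reported here, percent growth, reads 100 for growth as untreated, 0 for no net growth and -100 for all cells dead.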 Values without a mark were called inactive. Activity calls are given as the source filed them. The calls were made as follows: active = growth percent below 10; inactive = the rest.
# Key:
# Experiment in all cases: NCI-60 one-dose screen, 48 h (100 = growth as untreated, 0 = no growth, -100 = all killed)
# SR leukemia = conditions: 10 µM unless noted
# RPMI-8226 leukemia = conditions: 10 µM unless noted
# OVCAR-8 ovarian = conditions: 10 µM unless noted
# OVCAR-5 ovarian = conditions: 10 µM unless noted
# OVCAR-4 ovarian = conditions: 10 µM unless noted
# SK-OV-3 ovarian = conditions: 10 µM unless noted
# IGROV1 ovarian = conditions: 10 µM unless noted
# OVCAR-3 ovarian = conditions: 10 µM unless noted
# HS 578T breast = conditions: 10 µM
# NCI/ADR-RES ovarian = conditions: 10 µM unless noted
# T-47D breast = conditions: 10 µM unless noted
# BT-549 breast = conditions: 10 µM unless noted
# MDA-MB-435 melanoma = conditions: 10 µM unless noted
# SW-620 colon = conditions: 10 µM unless noted
# MCF7 breast = conditions: 10 µM unless noted
# HCT-116 colon = conditions: 10 µM unless noted
# HCC-2998 colon = conditions: 10 µM unless noted
# KM12 colon = conditions: 10 µM unless noted
SMILES,growth (SR leukemia),growth (RPMI-8226 leukemia),growth (OVCAR-8 ovarian) [%],growth (OVCAR-5 ovarian) [%],growth (OVCAR-4 ovarian) [%],growth (SK-OV-3 ovarian) [%],growth (IGROV1 ovarian) [%],growth (OVCAR-3 ovarian),growth (HS 578T breast) [%],growth (NCI/ADR-RES ovarian) [%],growth (T-47D breast) [%],growth (BT-549 breast) [%],growth (MDA-MB-435 melanoma),growth (SW-620 colon) [%],growth (MCF7 breast),growth (HCT-116 colon) [%],growth (HCC-2998 colon),growth (KM12 colon)
NNC(=O)Cc1ccccc1,88.9%,88.4%,87.6,77.1,97.4,78.4,97.5,96%,95.7,72.2,85,108,83.7%,86.2,91.5%,90.6,102%,80.1%
COc1ccc(-c2nn(-c3cccc(Cl)c3)cc2/C=C2\C(=N)N(c3ccccc3)N=C2N)cc1,17.9%,47.3%,42.3,39.8,71.6,91.3,27.9,38.8%,82.1,34.7,28.6,101,31.3%,32.5,26.6%,51.3,0.0499% (active),-25.2% (active)
COc1ccc(-c2nsc3c2NC(=O)CC3c2ccc3c(c2)OCO3)cc1 (centres undefined),-21.6% (active),2.77% (active),26.2,48.6,66.8,24.4,19.7,-26.3% (active),17.6,13.9,33.2,53.6,-38.5% (active),24.9,22.7%,28.6,39.4%,31.2%
COc1ccc(NC(=O)/C=C/c2ccc(NC(=O)N3CCCC3)cc2)cn1,106%,99.5%,101,113,101,101,105,103%,95.9,107,99.9,97.4,103%,106,91.7%,103,111%,103%
Cc1cc(Cl)c2ccc(N(C)C)cc2n1,87.3%,97%,102,105,105,97.4,106,104%,96.9,104,90.7,111,102%,99.5,92.1%,105,101%,104%
O=C(N=Nc1c(Cl)c(O)c2ccccc2c1O)C(=O)Nc1cccc(C(F)(F)F)c1,32.2%,76.9%,83.6,118,66.9,89.6,39.3,24.7%,83.8,71,44.9,69,-29.3% (active),63.6,-4.71% (active),33.1,96.2%,53.6%
COc1cc(-c2nc(-c3nc4cc(C(=O)c5ccccc5)ccc4[nH]3)cc3c2[nH]c2ccccc23)cc(OC)c1OC,81.6%,42%,67.4,103,96.8,146,107,101%,95.7,88.7,88.9,79.7,96.2%,103,86.3%,82.6,104%,84.5%
FC1(F)CCN(Cc2c[nH]c3cc(Cl)ccc23)C[C@H]1CCc1ccccc1,51.6%,34%,47.7,80.5,56.7,84,40.8,54.6%,56.6,37.2,45.2,56,59.3%,38.8,41.2%,22.8,95.3%,60.8%
